This note sets out measurements from PubChem BioAssay AID1490 (National Center for Advancing Translational Sciences (NCATS), 2009).

Hit rate of the full screen: of about 310,000 compounds, about 11,000 (3.5%) were called active. Inconclusive results (about 4%) are left out. The entries come from a sample that favours actives as a whole. A number with no mark means an inactive call. The call rests on the fitted dose curve; in most records, active means well fitted inhibition curve with a large enough effect; inconclusive means small, poorly fitted or top-dose-only effect, or another doubt; inactive means no such curve, though single readings can be large or run the other way.
Potency means the concentration at half of the fitted maximal effect.

This assay has as its target 4'-phosphopantetheinyl transferase ffp (Bacillus subtilis) (UniProt Q9F4F7). Description: qHTS Assay for Inhibitors of Bacillus subtilis Sfp phosphopantetheinyl transferase (PPTase).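 Further: the enzyme is Sfp with the accession as filed and its product quenches rhodamine fluorescence.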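 On largest response in the series, negative = inhibition: 0% = enzyme reaction without inhibitor and -100% = no enzyme wells.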 Conditions: Biochemical Sfp PPTase activity. In outline: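 Compounds were incubated with enzyme (final 15 nM) for 15 min at room temperature before substrate addition started the reaction. Fluorescence at 525 nm excitation, 598 nm emission was recorded immediately and after 30 minutes.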
For orientation: Quantitative high-throughput screening tests each substance at several concentrations.
As for `O=C(CSc1nnc(-c2cccs2)n1-c1ccccc1)NCc1ccco1`, the largest response in the series, negative = inhibition was 14.2%.
On the same count and under the same terms, the same measure for `O=S(=O)(NCc1ccccc1)c1ccc(S(=O)(=O)N2CCCC2)cc1`: -13.6%.
The same measure, in the same setting: the same measure for `O=C(/C=C/c1ccco1)Nc1ccc(Oc2ccccc2)cc1`: 2.06%; for `Cc1cc(Cl)ccc1NC(=S)NCCCN1CCCC1=O`: 5.94%.
As to `COc1ccc2[nH]cc(CCNc3ncnc4ccc(-c5ccc(C(=O)N(C)C)cc5)cc34)c2c1`, the largest response in the series, negative = inhibition was -5.41%.
Regarding `COC(=O)c1ccc(CSc2ccc3nnc(-c4ccccc4)n3n2)o1`, the Potency was 70.8 µM (active).
Turning to `COc1ccc2nc(SCc3ccccc3)nc(C)c2c1`, the largest response in the series, negative = inhibition is -4.22%.
Consider `CCOc1cc2[nH]c(=S)n(CCN3CCCCC3C)c(=O)c2cc1OCC` (stereo unspecified), for which the largest response in the series, negative = inhibition is -4.39%.
Still for that read-out and setting: the same measure for `COc1cccc(OCc2cc(C(=O)N3CCN(C(=O)c4ccco4)CC3)no2)c1`: 10.6%.
Same read-out and setting: the result for `CCOc1ccc(S(=O)(=O)Nc2ccc(OC)nc2)cc1` reads 11.7%.
The same measure, in the same setting: the same measure for `CS(=O)(=O)N(Cc1ccc(Cl)cc1)c1ccc(C(=O)NCCSCc2ccco2)cc1`: 22.6%.
For the compound `COc1ccc(-c2cc(C(=O)NC(Cc3c[nH]c4ccccc34)C(=O)O)c(C)o2)cc1OC` (stereo unspecified), the Potency was 35.5 µM (active).
As to `COc1ccc(-n2c(=S)[nH]c3sc4c(c3c2=O)CCc2ccccc2-4)cc1`, the Potency is 17.8 µM (active).
Turning to `C#CCC(C(=O)OC)(C(=O)OC)C(C[N+](=O)[O-])c1ccccc1` (stereo unspecified), the largest response in the series, negative = inhibition is -5.44%.
Regarding `CC(C)NS(=O)(=O)c1ccc(OCC(=O)NC2CCCCCC2)cc1`, the largest response in the series, negative = inhibition was 6.32%.
Still for that read-out and setting: the same measure for `CSc1ccccc1N1CCN(CCCCCC(=O)NC2CCCc3ccccc32)CC1` (stereo unspecified): -7.93%.
Still for that read-out and setting: the same measure for `Cc1ccccc1N1CCN(CC(=O)NCc2ccc(Cl)cc2)CC1`: 9.8%.
Still for that read-out and setting: the result for `O=C(Cc1ccccc1Cl)N1CCOCC1` reads 17%; that for `CCSc1nc2sc3c(c2c(=O)[nH]1)CC(C)(C)OC3`, 1.72%.
For the compound `Cn1sc(=O)c2cc(S(=O)(=O)NC3CC3)ccc21`, the Potency was 11.2 µM (active).
On to `C#CC(CCN1CCCCC1)(OC)c1ccccc1` (stereo unspecified), for which the largest response in the series, negative = inhibition was 23.4%.
As for `C=CCSC1=C(C#N)C(c2cc(Br)c(O)c(OC)c2)CC(=O)N1` (stereo unspecified), the Potency is 25.1 µM (active).
With `CS(=O)(=O)c1sc(C(=O)NC(=S)Nc2ccc(OC(F)(F)F)cc2)c2c1C=CCC2`, the Potency was 44.7 µM (active).
With `COc1ccc(CNC(=O)c2ccc3oc(C(C)C)nc3c2)cc1`, the largest response in the series, negative = inhibition was 2.49%.
The same measure, in the same setting: the same measure for `O=C(N/N=C/c1c[nH]c2ccccc12)c1ccccc1O`: 16.9%.
In the case of `Cc1csc(NC(=O)CN2CCCCCC2)n1`, the Potency was 79.4 µM (active).
On to `COc1ccc(C2(C#N)CCC(C(=O)O)CC2)cc1OC1CCCC1` (stereo unspecified), for which the largest response in the series, negative = inhibition is 3.3%.
Take `CCN1CCN(C(=O)C2CCN(S(=O)(=O)c3cc(Cl)ccc3Cl)CC2)CC1`: the largest response in the series, negative = inhibition was 7.6%.
The same measure, in the same setting: the same measure for `COc1ccc(CCn2c(=N)c(C(=O)NCc3ccco3)cc3c(=O)n4cccc(C)c4nc32)cc1`: -13.5%.
As for `CCOc1ccccc1NS(=O)(=O)c1c[nH]c(C(=O)OC)c1`, the largest response in the series, negative = inhibition was 4.59%.
Turning to `C[n+]1ccccc1C1CCCC/C1=N\Nc1ccc([N+](=O)[O-])cc1[N+](=O)[O-]` (stereo unspecified), the largest response in the series, negative = inhibition was -1.83%.
`Cn1c(SCC(=O)N2CCCCC2)nc2c(c1=O)SCC2`: the largest response in the series, negative = inhibition was 15.7%.
Still for that read-out and setting: the result for `Cc1cc(C(=O)N/N=C/c2ccc(N3CCOCC3)cc2)c(C)o1` reads 16%.
Take `CN(Cc1ccco1)c1cc(-c2ccccc2C(F)(F)F)ncn1`: the largest response in the series, negative = inhibition was -8.82%.
The same measure, in the same setting: the same measure for `COC(=O)c1cccc(NS(C)(=O)=O)c1`: 9.77%; for `CCOc1cc(NC(=O)Nc2ccccc2)c(OCC)cc1NC(=O)CC`: 17.2%.
With `CCCCc1nnc(NC(=O)CSc2nc(C)cc(=O)[nH]2)s1`, the largest response in the series, negative = inhibition is 9.76%.
Same read-out and setting: the result for `CCC(C)NC(=O)C1c2ccccc2Oc2ccccc21` (stereo unspecified) reads 5.93%.
Consider `Cn1c(CSCC(=O)Nc2ccccc2)nnc1SCc1ccccc1`, for which the largest response in the series, negative = inhibition was -1.75%.
Same read-out and setting: the result for `O=C(NCc1ccco1)/C(=C/c1ccco1)NC(=O)c1ccccc1` reads -7.6%.
The same measure, in the same setting: the result for `CCOC(=O)c1sc(NC(=O)c2ccncc2)nc1C` reads -1.23%; that for `CCc1ccc(N(C(=O)c2csnn2)C(C(=O)NC2CCCCC2)c2cccnc2)cc1` (stereo unspecified), -9.84%.
Take `COc1ccc(N2C(=O)C3C(C2=O)C(C(=O)c2ccccc2)N2CCCC32)cc1` (stereo unspecified): the Potency was 50.1 µM (active).
Take `Cc1ccn(C(CC(=O)c2ccc(Br)cc2)C(=O)O)n1` (stereo unspecified): the Potency was 22.4 µM (active).
As to `CCN(CC)S(=O)(=O)c1ccc(C(=O)N2CCN(C3=NS(=O)(=O)c4ccccc43)CC2)cc1`, the largest response in the series, negative = inhibition is 14.9%.
Same read-out and setting: the result for `CCCC(=O)N1CCC(CCC(=O)NC2CC2)CC1` reads 11.2%; that for `COCCN(C(=O)CCC(=O)Nc1nccs1)C(C(=O)NCCC(C)C)c1ccc(F)cc1` (stereo unspecified), 9.51%.
Turning to `CC(C)(C)NC(=O)C(c1ccc(Cl)cc1)N(CCO)C(=O)c1snc(C(N)=O)c1N` (stereo unspecified), the largest response in the series, negative = inhibition is 3.24%.
Regarding `Cc1nnc(SCC(N)=O)n1CC1CCCO1` (stereo unspecified), the largest response in the series, negative = inhibition is 13.7%.
Same read-out and setting: the same measure for `COC1=C/C(=C/c2c(N)n3nc(CC(=O)N4CCOCC4)sc3nc2=O)C=CC1=O`: -2.99%.
Turning to `O=C1/C(=C\c2ccsc2)NC(=S)N1c1ccccc1`, the largest response in the series, negative = inhibition was 4.5%.
The same measure, in the same setting: the same measure for `Cc1cc(=O)cc(C)[nH]1`: 15%.
The same measure, in the same setting: the result for `CC(CC(=O)Nc1ccc(F)cc1F)S(=O)(=O)c1ccc2c(c1)NC(=O)CO2` (stereo unspecified) reads 0.768%; that for `CC(Sc1nnnn1C1CCCCC1)C(=O)O` (stereo unspecified), 0.844%.
Same read-out and setting: the same measure for `COc1ccccc1NC(=O)CSc1nnc(-c2ccoc2C)n1CCc1ccccc1`: -0.913%; for `c1ccc(-c2cc(-c3nnc4sc(-c5ccccn5)nn34)[nH]n2)cc1`: 0.622%.
In the case of `CC1(C)CCc2nc(SCc3ccccc3)c(C#N)cc2C1`, the largest response in the series, negative = inhibition is -5.3%.
On to `COC(=O)C1=C(C(=O)OC)C(c2cc([N+](=O)[O-])ccc2O)c2sc(=O)[nH]c2S1` (stereo unspecified), for which the Potency was 44.7 µM (active).
As for `O=C(CCn1nnc2ccccc21)OCC(=O)c1ccc([N+](=O)[O-])cc1`, the largest response in the series, negative = inhibition is 30.5%.
Regarding `NS(=O)(=O)c1ccc(NC(=S)Nc2ccc(Br)c(Cl)c2)cc1`, the Potency was 56.2 µM (active).
On to `FC(F)(F)C1CCCN(c2nsc3ccccc23)C1` (stereo unspecified), for which the Potency is 15.8 µM (active).
